Here are results for one sequence from PMC7862700, “An all-to-all approach to the identification of sequence-specific readers for epigenetic DNA modifications on cytosine”.

What all share (assay): DAPPL (digital affinity profiling via proximity ligation, sequencing); 10 mM Tris-HCl pH 7.5, 50 mM NaCl, 1 mM DTT, 4% glycerol, room temperature, 30 min; GST-TFs on glutathione beads, 16-mer random dsDNA library, 0.1% formaldehyde crosslink after washing; high values mean tight binding
One experiment deals with T1, FEV (Homo sapiens, UniProt Q99581 1-238).
T1 sequence: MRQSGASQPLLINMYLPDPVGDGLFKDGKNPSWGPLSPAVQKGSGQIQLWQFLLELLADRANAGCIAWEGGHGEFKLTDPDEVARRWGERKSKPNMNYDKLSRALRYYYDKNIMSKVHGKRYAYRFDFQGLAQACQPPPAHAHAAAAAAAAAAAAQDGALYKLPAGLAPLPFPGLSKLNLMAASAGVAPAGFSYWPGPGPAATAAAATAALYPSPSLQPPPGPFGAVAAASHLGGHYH
Conditions: protein: recombinant; tags: N-terminal GST; dsDNA, one strand shown. The essentials:
(§1)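 After expression in yeast as GST fusions, human transcription factors were bound to glutathione beads, DNA-barcoded and mixed with a tag-only sample. The pools were incubated with 200 nmole of a 16-mer random double-stranded DNA library in Tris/NaCl/DTT/glycerol buffer (30 min, room temperature), washed and crosslinked with 0.1% formaldehyde. Proximity ligation with BsaI/T4 ligase ran for 1 h at 37 °C, before PCR amplification and sequencing on an Illumina NextSeq500. Binding signal is a hexamer's read frequency for a factor divided by its frequency for the tag-only sample.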

For another experiment, the target named is ETV5 (Homo sapiens, UniProt P41161 1-510). The settings on record: protein: recombinant; tags: N-terminal GST; dsDNA, one strand shown. The method, boiled down: as §1
The target in the next experiment is HSF1 (Homo sapiens, UniProt Q00613 1-529). The settings on record: protein: recombinant; tags: N-terminal GST; chain copies: 3; dsDNA, one strand shown. The essentials: as §1
The target of another experiment is T2, SPIC (Homo sapiens, UniProt Q8N5J4 1-248).
T2 sequence: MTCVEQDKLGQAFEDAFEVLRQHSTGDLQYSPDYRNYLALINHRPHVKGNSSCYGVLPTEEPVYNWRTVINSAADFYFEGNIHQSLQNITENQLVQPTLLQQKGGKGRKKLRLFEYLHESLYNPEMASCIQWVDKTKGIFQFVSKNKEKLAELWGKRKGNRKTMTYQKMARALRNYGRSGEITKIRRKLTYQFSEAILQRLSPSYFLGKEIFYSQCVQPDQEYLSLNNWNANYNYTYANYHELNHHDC
Conditions: protein: recombinant; tags: N-terminal GST; dsDNA, one strand shown. The method, boiled down:
as §1

A further experiment addresses ELF4 (Homo sapiens, UniProt Q99607 1-663). Conditions: protein: recombinant; tags: N-terminal GST; dsDNA, one strand shown. The essentials:
as §1

A further experiment concerns the target T3, ELK4 (Homo sapiens, UniProt P28324-2 1-405).
T3 sequence: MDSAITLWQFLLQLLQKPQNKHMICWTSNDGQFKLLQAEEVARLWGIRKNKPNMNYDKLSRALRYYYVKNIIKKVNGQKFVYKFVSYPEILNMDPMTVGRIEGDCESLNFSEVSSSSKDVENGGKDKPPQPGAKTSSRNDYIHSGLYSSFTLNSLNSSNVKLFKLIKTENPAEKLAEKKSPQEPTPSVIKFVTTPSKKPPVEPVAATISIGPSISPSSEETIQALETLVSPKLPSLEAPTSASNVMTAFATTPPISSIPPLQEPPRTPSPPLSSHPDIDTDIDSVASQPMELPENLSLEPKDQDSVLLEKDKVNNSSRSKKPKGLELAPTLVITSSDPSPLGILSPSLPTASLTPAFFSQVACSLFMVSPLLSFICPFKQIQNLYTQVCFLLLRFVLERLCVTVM
Conditions: protein: recombinant; tags: N-terminal GST; dsDNA, one strand shown. The method, boiled down:
as §1

A further experiment concerns the target T4, ETV2 (Homo sapiens, UniProt O00321 1-342).
T4 sequence: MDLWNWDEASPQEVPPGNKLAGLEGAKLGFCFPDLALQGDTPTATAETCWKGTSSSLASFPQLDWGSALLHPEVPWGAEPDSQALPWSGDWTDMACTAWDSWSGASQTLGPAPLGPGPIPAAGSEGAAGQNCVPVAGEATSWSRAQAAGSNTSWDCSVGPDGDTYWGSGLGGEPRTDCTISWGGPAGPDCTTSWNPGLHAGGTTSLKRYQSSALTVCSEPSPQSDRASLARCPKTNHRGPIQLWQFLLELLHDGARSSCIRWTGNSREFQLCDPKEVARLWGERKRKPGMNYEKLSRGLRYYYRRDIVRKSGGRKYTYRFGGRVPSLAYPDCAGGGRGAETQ
The settings on record: protein: recombinant; tags: N-terminal GST; dsDNA, one strand shown. The method, boiled down:
as §1

The target in another experiment is T5, ELF3 (Homo sapiens, UniProt P78545 1-371).
T5 sequence: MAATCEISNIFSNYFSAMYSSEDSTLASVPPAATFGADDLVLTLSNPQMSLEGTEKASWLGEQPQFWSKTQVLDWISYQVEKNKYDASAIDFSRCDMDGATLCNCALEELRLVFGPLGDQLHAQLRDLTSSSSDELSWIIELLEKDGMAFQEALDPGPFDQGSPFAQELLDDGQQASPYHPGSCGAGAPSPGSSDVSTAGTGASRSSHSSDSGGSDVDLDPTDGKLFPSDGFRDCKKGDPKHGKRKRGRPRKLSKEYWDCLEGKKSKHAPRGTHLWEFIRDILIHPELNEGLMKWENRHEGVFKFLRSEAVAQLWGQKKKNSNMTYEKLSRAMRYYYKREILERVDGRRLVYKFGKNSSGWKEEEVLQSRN
The settings on record: protein: recombinant; tags: N-terminal GST; dsDNA, one strand shown. The essentials:
as §1

The target in the next experiment is CRX (Homo sapiens, UniProt O43186 1-299). Conditions: protein: recombinant; tags: N-terminal GST; dsDNA, one strand shown. The essentials:
as §1

In the next experiment the target is ETV1 (Homo sapiens, UniProt P50549 1-477). Conditions: protein: recombinant; tags: N-terminal GST; dsDNA, one strand shown. The essentials: as §1
The target of the next experiment is T6, ERF (Homo sapiens, UniProt P50548 1-548).
T6 sequence: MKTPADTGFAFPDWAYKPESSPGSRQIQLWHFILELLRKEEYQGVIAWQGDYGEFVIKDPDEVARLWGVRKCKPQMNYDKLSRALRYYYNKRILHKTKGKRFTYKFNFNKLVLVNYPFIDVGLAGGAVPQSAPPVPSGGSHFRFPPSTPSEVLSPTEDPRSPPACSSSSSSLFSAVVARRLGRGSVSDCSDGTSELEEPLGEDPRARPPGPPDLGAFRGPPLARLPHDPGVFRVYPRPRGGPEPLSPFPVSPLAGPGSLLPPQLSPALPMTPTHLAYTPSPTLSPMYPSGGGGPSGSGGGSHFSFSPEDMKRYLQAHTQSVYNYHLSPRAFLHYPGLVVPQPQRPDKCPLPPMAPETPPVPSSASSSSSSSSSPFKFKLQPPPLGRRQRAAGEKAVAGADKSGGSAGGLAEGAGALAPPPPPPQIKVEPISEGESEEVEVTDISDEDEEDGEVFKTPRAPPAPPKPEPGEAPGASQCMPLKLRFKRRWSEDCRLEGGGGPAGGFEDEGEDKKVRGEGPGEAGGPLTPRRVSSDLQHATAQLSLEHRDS
Conditions: protein: recombinant; tags: N-terminal GST; dsDNA, one strand shown. The essentials:
as §1

For another experiment, the target named is T7, ETV3L (Homo sapiens, UniProt Q6ZN32 1-361).
T7 sequence: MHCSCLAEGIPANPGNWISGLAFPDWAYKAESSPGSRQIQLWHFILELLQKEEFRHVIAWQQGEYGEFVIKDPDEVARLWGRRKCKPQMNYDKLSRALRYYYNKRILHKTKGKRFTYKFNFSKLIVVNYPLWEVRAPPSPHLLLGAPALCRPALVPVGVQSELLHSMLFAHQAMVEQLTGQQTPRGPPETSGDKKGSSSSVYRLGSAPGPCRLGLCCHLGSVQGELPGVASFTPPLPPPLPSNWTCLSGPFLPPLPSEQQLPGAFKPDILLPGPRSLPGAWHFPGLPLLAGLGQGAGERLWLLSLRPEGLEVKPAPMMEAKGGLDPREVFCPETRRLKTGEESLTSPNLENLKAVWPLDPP
Conditions: protein: recombinant; tags: N-terminal GST; dsDNA, one strand shown. The essentials:
as §1

The target of the next experiment is T8, ETS2 (Homo sapiens, UniProt P15036 1-469).
T8 sequence: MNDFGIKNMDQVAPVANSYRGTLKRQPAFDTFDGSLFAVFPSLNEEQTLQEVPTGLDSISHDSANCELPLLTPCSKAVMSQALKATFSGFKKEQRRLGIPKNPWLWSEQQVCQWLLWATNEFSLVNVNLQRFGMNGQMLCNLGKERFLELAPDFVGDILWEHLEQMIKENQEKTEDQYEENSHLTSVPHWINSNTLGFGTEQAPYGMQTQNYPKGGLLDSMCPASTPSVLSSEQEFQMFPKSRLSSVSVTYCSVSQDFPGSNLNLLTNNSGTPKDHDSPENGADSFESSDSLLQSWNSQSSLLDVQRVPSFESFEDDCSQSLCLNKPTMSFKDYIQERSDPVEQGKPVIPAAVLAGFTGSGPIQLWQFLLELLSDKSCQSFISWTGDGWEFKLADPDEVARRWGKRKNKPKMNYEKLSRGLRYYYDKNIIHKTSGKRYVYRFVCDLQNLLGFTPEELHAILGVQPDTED
Conditions: protein: recombinant; tags: N-terminal GST; dsDNA, one strand shown. The method, boiled down: as §1

The next experiment deals with T9, SPDEF (Homo sapiens, UniProt O95238 1-335).
T9 sequence: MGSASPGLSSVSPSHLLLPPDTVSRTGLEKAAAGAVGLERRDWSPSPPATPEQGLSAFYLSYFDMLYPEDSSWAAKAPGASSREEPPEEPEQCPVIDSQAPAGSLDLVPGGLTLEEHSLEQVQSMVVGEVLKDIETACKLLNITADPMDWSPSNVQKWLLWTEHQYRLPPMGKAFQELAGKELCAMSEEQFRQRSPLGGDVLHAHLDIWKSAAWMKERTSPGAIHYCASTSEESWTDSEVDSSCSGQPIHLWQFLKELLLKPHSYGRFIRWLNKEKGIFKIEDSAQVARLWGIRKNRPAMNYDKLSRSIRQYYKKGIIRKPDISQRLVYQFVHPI
The settings on record: protein: recombinant; tags: N-terminal GST; dsDNA, one strand shown. The method, boiled down: as §1

In the next experiment the target is T10, ETV7 (Homo sapiens, UniProt Q9Y603 1-341).
T10 sequence: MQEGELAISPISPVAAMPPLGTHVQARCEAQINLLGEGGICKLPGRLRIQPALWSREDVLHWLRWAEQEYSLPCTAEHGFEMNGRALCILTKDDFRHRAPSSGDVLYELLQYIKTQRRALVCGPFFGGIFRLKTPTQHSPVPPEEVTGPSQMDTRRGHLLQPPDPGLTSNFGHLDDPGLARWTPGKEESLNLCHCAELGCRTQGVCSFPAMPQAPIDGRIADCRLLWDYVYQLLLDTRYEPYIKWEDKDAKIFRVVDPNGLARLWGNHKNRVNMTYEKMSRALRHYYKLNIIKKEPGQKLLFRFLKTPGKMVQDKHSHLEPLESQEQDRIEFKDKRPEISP
The settings on record: protein: recombinant; tags: N-terminal GST; dsDNA, one strand shown. The method, boiled down: as §1

In a further experiment the target is T11, ELF5 (Homo sapiens, UniProt Q9UKW6-2 1-255).
T11 sequence: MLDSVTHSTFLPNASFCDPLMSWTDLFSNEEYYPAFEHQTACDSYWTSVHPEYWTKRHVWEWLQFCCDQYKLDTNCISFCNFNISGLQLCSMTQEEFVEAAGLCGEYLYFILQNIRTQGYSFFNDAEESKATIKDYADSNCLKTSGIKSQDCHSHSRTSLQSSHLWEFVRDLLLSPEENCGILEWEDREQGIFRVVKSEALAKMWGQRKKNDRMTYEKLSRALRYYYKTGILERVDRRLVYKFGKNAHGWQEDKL
The settings on record: protein: recombinant; tags: N-terminal GST; dsDNA, one strand shown. The method, boiled down:
as §1

The next experiment addresses T12, ETV3 (Homo sapiens, UniProt P41162-2 1-143).
T12 sequence: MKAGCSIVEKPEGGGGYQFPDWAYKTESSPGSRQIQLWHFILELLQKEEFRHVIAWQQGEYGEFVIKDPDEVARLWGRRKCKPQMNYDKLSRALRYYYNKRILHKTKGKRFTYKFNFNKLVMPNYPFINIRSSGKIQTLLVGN
The settings on record: protein: recombinant; tags: N-terminal GST; dsDNA, one strand shown. The essentials:
as §1

Another experiment concerns the target ETV6 (Homo sapiens, UniProt P41212 1-452). The settings on record: protein: recombinant; tags: N-terminal GST; dsDNA, one strand shown. The essentials: as §1

Chain of HSF1 (Q00613 whole entry): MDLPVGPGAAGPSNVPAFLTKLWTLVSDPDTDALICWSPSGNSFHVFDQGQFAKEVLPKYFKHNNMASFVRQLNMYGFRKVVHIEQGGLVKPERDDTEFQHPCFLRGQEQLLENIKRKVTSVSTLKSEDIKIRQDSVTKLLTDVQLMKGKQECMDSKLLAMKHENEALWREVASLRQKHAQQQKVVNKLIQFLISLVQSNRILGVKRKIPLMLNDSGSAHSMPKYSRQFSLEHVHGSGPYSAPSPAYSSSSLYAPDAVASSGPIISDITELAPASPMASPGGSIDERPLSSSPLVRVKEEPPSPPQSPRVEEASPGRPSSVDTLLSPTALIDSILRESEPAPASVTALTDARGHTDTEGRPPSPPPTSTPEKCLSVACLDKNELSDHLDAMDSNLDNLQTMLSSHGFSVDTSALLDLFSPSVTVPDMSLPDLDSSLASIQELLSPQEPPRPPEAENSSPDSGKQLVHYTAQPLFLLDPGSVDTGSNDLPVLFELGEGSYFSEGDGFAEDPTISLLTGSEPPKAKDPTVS
Chain of ETV1 (P50549 whole entry): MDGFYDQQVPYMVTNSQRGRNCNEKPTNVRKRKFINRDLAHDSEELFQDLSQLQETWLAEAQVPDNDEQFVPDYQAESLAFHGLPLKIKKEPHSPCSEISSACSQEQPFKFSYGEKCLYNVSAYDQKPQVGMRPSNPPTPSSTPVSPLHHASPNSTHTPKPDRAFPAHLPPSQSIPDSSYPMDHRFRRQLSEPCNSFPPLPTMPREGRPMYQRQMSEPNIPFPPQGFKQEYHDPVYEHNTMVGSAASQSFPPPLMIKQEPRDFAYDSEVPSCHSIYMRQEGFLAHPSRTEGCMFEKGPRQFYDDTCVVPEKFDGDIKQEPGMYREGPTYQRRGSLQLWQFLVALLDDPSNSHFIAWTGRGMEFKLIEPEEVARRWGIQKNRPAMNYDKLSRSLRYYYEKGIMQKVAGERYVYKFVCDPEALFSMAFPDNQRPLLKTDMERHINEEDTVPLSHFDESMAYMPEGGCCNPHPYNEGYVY
Chain of ETV5 (P41161 whole entry): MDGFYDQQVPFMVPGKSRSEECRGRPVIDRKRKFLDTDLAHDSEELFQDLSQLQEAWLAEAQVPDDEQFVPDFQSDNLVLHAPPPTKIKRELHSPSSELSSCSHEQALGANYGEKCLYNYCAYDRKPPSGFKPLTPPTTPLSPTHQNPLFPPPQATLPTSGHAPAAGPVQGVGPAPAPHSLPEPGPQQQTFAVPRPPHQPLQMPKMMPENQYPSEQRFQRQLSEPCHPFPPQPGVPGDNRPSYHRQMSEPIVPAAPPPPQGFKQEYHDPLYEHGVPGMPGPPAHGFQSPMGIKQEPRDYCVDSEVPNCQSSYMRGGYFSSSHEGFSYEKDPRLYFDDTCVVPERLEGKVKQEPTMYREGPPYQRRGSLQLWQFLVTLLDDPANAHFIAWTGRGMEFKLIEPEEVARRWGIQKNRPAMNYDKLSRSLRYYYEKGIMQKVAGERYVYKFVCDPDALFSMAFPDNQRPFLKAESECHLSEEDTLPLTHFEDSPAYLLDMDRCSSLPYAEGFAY
Chain of ELF4 (Q99607 whole entry): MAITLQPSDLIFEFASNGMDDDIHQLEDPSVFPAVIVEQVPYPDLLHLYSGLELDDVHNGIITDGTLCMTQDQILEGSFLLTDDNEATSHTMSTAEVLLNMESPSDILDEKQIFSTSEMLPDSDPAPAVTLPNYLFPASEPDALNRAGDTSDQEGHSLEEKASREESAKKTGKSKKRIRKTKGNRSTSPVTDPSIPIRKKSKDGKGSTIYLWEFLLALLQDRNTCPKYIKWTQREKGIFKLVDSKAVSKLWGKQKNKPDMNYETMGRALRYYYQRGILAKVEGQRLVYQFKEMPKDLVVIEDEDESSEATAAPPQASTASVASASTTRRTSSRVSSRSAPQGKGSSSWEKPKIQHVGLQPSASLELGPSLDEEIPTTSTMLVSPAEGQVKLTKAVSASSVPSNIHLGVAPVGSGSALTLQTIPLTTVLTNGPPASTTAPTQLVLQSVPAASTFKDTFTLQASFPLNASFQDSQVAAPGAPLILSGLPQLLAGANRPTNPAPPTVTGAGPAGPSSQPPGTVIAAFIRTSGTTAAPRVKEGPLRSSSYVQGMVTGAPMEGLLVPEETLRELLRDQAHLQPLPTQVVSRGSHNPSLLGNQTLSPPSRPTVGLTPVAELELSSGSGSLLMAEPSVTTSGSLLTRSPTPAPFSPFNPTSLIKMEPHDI
Chain of CRX (O43186 whole entry): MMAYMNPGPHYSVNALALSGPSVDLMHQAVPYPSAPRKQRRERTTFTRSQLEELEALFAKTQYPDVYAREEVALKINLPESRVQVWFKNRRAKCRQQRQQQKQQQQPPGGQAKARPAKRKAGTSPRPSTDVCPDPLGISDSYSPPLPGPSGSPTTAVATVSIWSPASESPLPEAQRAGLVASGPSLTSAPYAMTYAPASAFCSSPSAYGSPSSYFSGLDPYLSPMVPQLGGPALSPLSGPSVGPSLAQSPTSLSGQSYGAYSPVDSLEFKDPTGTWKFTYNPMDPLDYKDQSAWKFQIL
Chain of ETV6 (P41212 whole entry): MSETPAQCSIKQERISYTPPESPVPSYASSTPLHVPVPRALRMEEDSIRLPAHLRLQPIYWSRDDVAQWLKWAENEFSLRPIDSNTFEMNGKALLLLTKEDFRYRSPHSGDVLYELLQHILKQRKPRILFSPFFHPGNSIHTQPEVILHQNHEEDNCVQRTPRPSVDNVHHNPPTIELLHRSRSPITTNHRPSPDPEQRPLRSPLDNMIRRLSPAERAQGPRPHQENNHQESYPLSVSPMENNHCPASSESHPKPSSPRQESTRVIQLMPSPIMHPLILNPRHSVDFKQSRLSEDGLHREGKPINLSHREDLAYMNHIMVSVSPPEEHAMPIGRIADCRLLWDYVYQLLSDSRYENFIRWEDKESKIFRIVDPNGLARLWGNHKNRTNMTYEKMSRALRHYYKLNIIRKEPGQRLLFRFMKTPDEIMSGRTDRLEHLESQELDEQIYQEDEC

For ACGTAT, the binding signal with FEV was 1.2 fold enrichment (6-mer frequency, TF over GST control); in the experiment with ETV5, 1.2 fold enrichment (6-mer frequency, TF over GST control); in the experiment with HSF1, 1.09 fold enrichment (6-mer frequency, TF over GST control); with SPIC, 1.14 fold enrichment (6-mer frequency, TF over GST control); in the experiment with ELF4 it was 1.27 fold enrichment (6-mer frequency, TF over GST control); with ELK4 it was 1.16 fold enrichment (6-mer frequency, TF over GST control). In addition, the binding signal is 1.24 fold enrichment (6-mer frequency, TF over GST control) with ETV2; 1.25 fold enrichment (6-mer frequency, TF over GST control) in the experiment with ELF3; 1.15 fold enrichment (6-mer frequency, TF over GST control) with CRX; 1.32 fold enrichment (6-mer frequency, TF over GST control) with ETV1; 1.15 fold enrichment (6-mer frequency, TF over GST control) in the experiment with ERF; 1.28 fold enrichment (6-mer frequency, TF over GST control) with ETV3L. The binding signal with ETS2 is 1.27 fold enrichment (6-mer frequency, TF over GST control); with SPDEF, 1.36 fold enrichment (6-mer frequency, TF over GST control); with ETV7, 1.25 fold enrichment (6-mer frequency, TF over GST control); in the experiment with ELF5, 1.16 fold enrichment (6-mer frequency, TF over GST control); with ETV3 it was 1.26 fold enrichment (6-mer frequency, TF over GST control); in the experiment with ETV6, 1.22 fold enrichment (6-mer frequency, TF over GST control).
